# Entries with a potency or affinity are not part of this list. Active and inactive are the calls of the source.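 How the source made its calls: active means compounds lowering cell ATP signal whose fitted half-maximal concentration is at most twice the top tested dose; inconclusive means flat curve with 30 to 70% signal loss, or poor fit; inactive means the rest.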
# Assay: viability loss in HEK293T cells – cell-based, CellTiter-Glo luminescence, dry powder, set 6, cytotoxicity control, dose response (AID 651949)
# Details: CellTiter-Glo ATP luminescence, 48 h; series mostly up to 26 µM
row,Structure (SMILES),outcome
1,Fc1cccc(CSc2nnc(-c3ccccc3)o2)c1,inactive
2,N#Cc1cccc(-c2nnc(SCc3ccccc3)o2)c1,inactive
3,Cc1cccc(CSc2nnc(-c3ccc(Cl)cc3)o2)n1,inactive
4,Clc1ccc(CSc2nnc(-c3ccccc3)o2)cc1,inactive
5,c1ccc(-c2nnc(SCCN3CCOCC3)o2)cc1,inactive
6,c1ccc(CSc2nnc(-c3cccs3)o2)cc1,inactive
7,FC(F)(F)Oc1ccccc1-c1nnc(SCc2ccccc2)o1,inactive
8,Cc1ccc(-c2nnc(SCc3ccccn3)o2)cc1,inactive
9,c1ccc(-n2cc(CSc3nnc(C4CCCC4)o3)nn2)cc1,inactive
10,c1ccc(CSc2nnc(-c3cscn3)o2)cc1,inactive
11,FC(F)(F)c1ccc(-c2nnc(SCc3ccccc3)o2)cc1,inactive
12,Clc1cccc(CSc2nnc(-c3ccccc3)o2)c1,inactive
13,COc1ccc(CSc2nnc(-c3ccc(Cl)cc3)o2)nc1,inactive
14,O=C(Cc1ccccc1)C(C(=O)c1nnc(-c2ccccc2)o1)c1ccccc1 (centres undefined),inactive
15,c1ccc(CNc2nnc(-c3ccccc3)o2)cc1,inactive
16,c1ccc(Sc2nnc(-c3ccccc3)o2)cc1,inactive
17,O=S(Cc1ccccc1)c1nnc(-c2ccccc2)o1 (centres undefined),inactive
18,COc1ccc(-c2nnc(SCc3ccccn3)o2)cc1,inactive
19,FC(F)(F)Oc1cccc(CSc2nnc(-c3ccccc3)o2)c1,inactive
20,Fc1ccc(-c2nnc(SCc3cn(-c4ccccc4)nn3)o2)cc1,inactive

row,Structure (SMILES),outcome
1,CCSc1nnc(-c2ccccc2)o1,inactive
2,FC(F)(F)c1cccc(CSc2nnc(-c3ccccc3)o2)c1,inactive
3,Fc1cccc(-c2nnc(SCc3ccccc3)o2)c1,inactive
4,c1ccc(CSc2nnc(-c3ccncc3)o2)cc1,inactive
5,FC(F)(F)Oc1cccc(-c2nnc(SCc3ccccc3)o2)c1,inactive
6,c1ccc(-c2nnc(SCc3ccccn3)o2)cc1,inactive
7,c1ccc(CSc2nnc(-c3cc4ccccc4o3)o2)cc1,inactive
8,COc1cccc(CSc2nnc(-c3ccccc3)o2)c1,inactive
9,Fc1ccc(-c2nnc(SCc3ccccn3)o2)cc1,inactive
10,FC(F)(F)Oc1ccc(-c2nnc(SCc3ccccc3)o2)cc1,inactive
11,c1ccc(-c2ccc(CSc3nnc(-c4ccccc4)o3)cc2)cc1,inactive
12,c1ccc(CSc2nnc(-c3cnco3)o2)cc1,inactive
13,Cc1ccccc1-c1nnc(SCc2ccccc2)o1,inactive
14,c1ccc(CSc2nnc(-c3ccccc3)s2)cc1,inactive
15,FC(F)(F)CNCCSc1nnc(-c2ccccc2)o1,inactive
16,N#Cc1ccc(CSc2nnc(-c3ccccc3)o2)cc1,inactive
17,COc1cccc(-c2nnc(SCc3ccccc3)o2)c1,inactive
18,COc1ccccc1CSc1nnc(-c2ccccc2)o1,inactive
19,Fc1ccc(-c2nnc(SCc3ccccc3)o2)cc1,inactive

# — PubChem BioAssay AID651949 (Broad Institute, 2012)
